Assay results published in PubChem BioAssay (NCATS).
Values joined by “and” are separate entries in the source; they are usually repeats but may differ in a detail not shown here. Equal values may be shown once. Inconclusive results are not listed. Active and inactive are the calls of the source. Calls come from the whole dose curve; as a rule, active = well fitted curve in the direction sought with a large enough effect; inconclusive = small, poorly fitted or top-dose-only effect, or another doubt; inactive = no such curve, though single readings can be large; an effect the other way counts as inactive or inconclusive.

Assays:
[1] = Quantitative highthroughput screen to assess conditional lethalithy of P12 Ichikawa cells grown in Human Plasma-Like Medium with dialyzed fetal bovine serum (HPLM+ds) (AID 1963879); conditions: ATP luminescence, 48 h; Potency: viability; series mostly up to 45.8 µM; note: nearly all actives have a fitted effect of over 35% in size; note: potency is the fitted concentration of half-maximal effect
Outline: (§1)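 Each medium arm—HPLM with 10% dialyzed FBS, or RPMI1640 with 5 mM glucose and 10% untreated or dialyzed FBS—was screened against an 11-point, 3-fold compound titration for 48 h at 37 °C, with CellTiter-Glo luminescence as endpoint.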

[2] = Quantitative highthroughput screen to assess conditional lethalithy of P12 Ichikawa cells grown in RPMI1640 with dialyzed fetal bovine serum (RPMI+ds) (AID 1963880); conditions: ATP luminescence, 48 h; Potency: P12-Ichikawa viability; series mostly up to 45.8 µM; note: potency is the fitted concentration of half-maximal effect; nearly all actives have a fitted effect of over 35% in size
Outline: as §1

[3] = Quantitative highthroughput screen to assess conditional lethalithy of P12 Ichikawa cells grown in RPMI1640 with untreated serum (RPMI+s) (AID 1963881); conditions: ATP luminescence, 48 h; Potency: viability; series mostly up to 45.8 µM; note: potency is the fitted concentration of half-maximal effect; nearly all actives have a fitted effect of over 35% in size
Outline: as §1

[4] = Quantitative highthroughput screen to assess conditional lethalithy of SEM cells grown in Human Plasma-Like Medium with dialyzed fetal bovine serum (HPLM+ds) (AID 1963882); conditions: SEM B-ALL cells in HPLM+ds, CellTiter-Glo viability, 48 h; series mostly up to 45.8 µM; note: potency is the fitted concentration of half-maximal effect; nearly all actives have a fitted effect of over 35% in size
Outline: as §1

[5] = Quantitative highthroughput screen to assess conditional lethalithy of SEM cells grown in RPMI1640 with unreated serum (RPMI+s) (AID 1963883); conditions: SEM B-ALL cells, CellTiter-Glo viability, 48 h; series mostly up to 45.8 µM
Outline: as §1

[6] = Quantitative highthroughput screen to assess conditional lethalithy of SEM cells grown in RPMI1640 with dialyzed fetal bovine serum (RPMI+ds) (AID 1963884); conditions: SEM B-ALL cells, RPMI+dialyzed FBS, CellTiter-Glo viability, 48 h; series mostly up to 45.8 µM
Outline: as §1

[7] = Cellular viability qHTS for adrenocortical cancer (ACC) cell line SW-13 (AID 1963989); conditions: SW-13 ACC cells viability, CellTiter-Glo, 48 h; activity (max response): hits give low values;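 note: cells grown in serum-free medium with ITS supplement; % is set by controls: 0 for no effect and ±100 for the full control effect; nearly all actives have a fitted effect of over 65% in size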
Outline: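 Viability was read as CellTiter-Glo luminescence after 48 h compound treatment (up to 46 uM final) of SW-13 cells grown serum-free; titration curves were fit with a four-parameter logistic model to give IC50 and efficacy.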

[8] = Cellular viability qHTS for adrenocortical cancer (ACC) cell line NCI-H295R (AID 1963990); conditions: CellTiter-Glo ATP luminescence, 48 h; series mostly up to 46.1 µM;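 note: 0% = DMSO only wells and -100% = full killing with cytotoxic reference compound; nearly all actives have a fitted effect of over 60% in size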
Outline: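 CellTiter-Glo ATP luminescence, read 48 h after compound addition, measured viability of NCI-H295R adrenocortical cells grown serum-free with ITS. Final concentrations spanned up to 46 uM. Data normalized to DMSO and doxorubicin, fitted for IC50 and maximal response.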

CC(C)OC(=O)[C@H](C)N[P@](=O)(OC[C@H]1O[C@@H](n2ccc(=O)[nH]c2=O)[C@](C)(F)[C@H]1O)Oc1ccccc1
active: Potency [1] 1.32 µM | Potency [2] 4.69 µM | Potency [3] 6.62 µM | Potency [4] 4.69 µM | Potency [5] 6.62 µM | Potency [6] 8.33 µM

CCC(=C(c1ccc(O)cc1)c1ccc(OCCNC)cc1)c1ccccc1
active: Potency [1] 4.18 µM | Potency [4] 13.2 µM | Potency [5] 7.43 µM

Cc1c[nH]c(C=C2C(=O)Nc3ccccc32)c1CCC(=O)O
active: Potency [1] 2.64 µM | Potency [4] 0.833 µM

CCC(=O)NC[C@H](Cc1ccc(OCCc2nc(-c3ccccc3)oc2C)cc1)NC(C)=CC(=O)c1ccc(C(F)(F)F)cc1
active: Potency [1] 10.5 µM | Potency [2] 16.6 µM | Potency [3] 16.6 µM

CO[C@@H]1[C@@H](O)[C@H](O)[C@@H](n2c3c(Cl)cccc3c3c4c(c5c6cccc(Cl)c6[nH]c5c32)C(=O)NC4=O)O[C@@H]1CO
active: Potency [1] 0.296 µM | Potency [2] 0.264 µM | Potency [3] 0.235 µM | Potency [4] 0.59 µM | Potency [5] 0.235 µM | Potency [6] 0.469 µM

CC1=C(C)C(=O)C(C(CCCCCC(=O)O)c2ccccc2)=C(C)C1=O (stereo not drawn)
inactive: Potency [1] | activity (max response) [7] 0.763% and -13.4% | Potency [8]
active: Potency [3] 8.33 µM

O=c1[nH]c(=O)n([C@H]2C[C@@H](O)[C@@H](CO)O2)cc1C(F)(F)F
active: Potency [1] 1.18 µM | Potency [3] 3.72 µM | Potency [5] 9.35 µM | Potency [6] 1.87 µM
